# Measurements reported in PubChem BioAssay (NCATS).
# Where “and” joins values, the source holds several entries; their conditions need not be identical. Identical values can stand only once. Inconclusive results are not listed. Entries that show only a call come without a potency. Unmarked numbers belong to inactive results. Calls of active or inactive are those of the source. Unless noted, the call rests on the fitted dose curve; in most records, active means well fitted curve in the direction sought with a large enough effect; inconclusive means small, poorly fitted or top-dose-only effect, or another doubt; inactive means no such curve, though single readings can be large; an effect the other way counts as inactive or inconclusive.
# Experiments:
# [1] = qHTS for Inhibitors of Plasmodium falciparum (DD2) proliferation (AID 504314); further: potency means the concentration at half of the fitted maximal effect;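 on activity, negative = inhibition: parasite DNA measured by SYBR Green fluorescence after red cell lysis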; conditions: P. falciparum Dd2 in erythrocytes, SYBR Green growth, 72 h; series mostly up to 6.11 µM
# Outline: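 Erythrocytes infected with P. falciparum (0.3% parasitemia, 2.5% hematocrit final) were incubated with compounds for 72 h at 37C, 5% CO2. Parasite DNA was detected by SYBR Green I fluorescence after saponin/Triton lysis, normalized to artemisinin (0.29 uM) and DMSO controls.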
# [2] = qHTS for Inhibitors of Plasmodium falciparum (GB4) proliferation (AID 504315); further: nearly all actives have a fitted effect of over 50% in size; further: potency means the concentration at half of the fitted maximal effect; conditions: P. falciparum GB4 in erythrocytes, SYBR Green DNA, 72 h; series mostly up to 6.7 µM
# Outline: (§1)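 Erythrocytes infected with P. falciparum line (0.3% parasitemia, 2.5% hematocrit final) incubated with compounds 72 h at 37 °C, 5% CO2; SYBR Green lysis buffer added, fluorescence read next day. Normalized to 0.29 uM artemisinin and DMSO.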
# [3] = qHTS for Inhibitors of Plasmodium falciparum (7G8) proliferation (AID 504316); further: nearly all actives have a fitted effect of over 65% in size; further: potency means the concentration at half of the fitted maximal effect; conditions: P. falciparum 7G8 in erythrocytes, SYBR Green DNA, 72 h; series mostly up to 6.7 µM
# Outline: as §1
# [4] = molecular target: Atrial natriuretic peptide receptor 1 (Homo sapiens) (UniProt P16066); test: Natriuretic polypeptide receptor (hNpr1) antagonism - Pilot CMLD screen (AID 1347052; calls by dose curve;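 further: HEK293 cells with hNpr1 stimulated by hNppA peptide at 0.1 nM; cGMP level read as GloSensor luciferase luminescence after agonist stimulation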); conditions: HEK293 hNpr1 GloSensor cGMP luminescence, ANP-stimulated; series mostly up to 9.22 µM
# [5] = qHTS for Inhibitors of Plasmodium falciparum (HB3) proliferation (AID 504318); further: nearly all actives have a fitted effect of over 60% in size; further: potency means the concentration at half of the fitted maximal effect; conditions: P. falciparum HB3 in erythrocytes, SYBR Green DNA, 72 h; series mostly up to 7.21 µM
# Outline: as §1
# [6] = qHTS for Inhibitors of Plasmodium falciparum (CP250) proliferation (AID 504320); conditions: P. falciparum CP250 in erythrocytes, SYBR Green DNA, 72 h; series mostly up to 6.7 µM
# Outline: as §1
# Atrial natriuretic peptide receptor 1 (Homo sapiens), sequence (P16066 whole entry, looked up): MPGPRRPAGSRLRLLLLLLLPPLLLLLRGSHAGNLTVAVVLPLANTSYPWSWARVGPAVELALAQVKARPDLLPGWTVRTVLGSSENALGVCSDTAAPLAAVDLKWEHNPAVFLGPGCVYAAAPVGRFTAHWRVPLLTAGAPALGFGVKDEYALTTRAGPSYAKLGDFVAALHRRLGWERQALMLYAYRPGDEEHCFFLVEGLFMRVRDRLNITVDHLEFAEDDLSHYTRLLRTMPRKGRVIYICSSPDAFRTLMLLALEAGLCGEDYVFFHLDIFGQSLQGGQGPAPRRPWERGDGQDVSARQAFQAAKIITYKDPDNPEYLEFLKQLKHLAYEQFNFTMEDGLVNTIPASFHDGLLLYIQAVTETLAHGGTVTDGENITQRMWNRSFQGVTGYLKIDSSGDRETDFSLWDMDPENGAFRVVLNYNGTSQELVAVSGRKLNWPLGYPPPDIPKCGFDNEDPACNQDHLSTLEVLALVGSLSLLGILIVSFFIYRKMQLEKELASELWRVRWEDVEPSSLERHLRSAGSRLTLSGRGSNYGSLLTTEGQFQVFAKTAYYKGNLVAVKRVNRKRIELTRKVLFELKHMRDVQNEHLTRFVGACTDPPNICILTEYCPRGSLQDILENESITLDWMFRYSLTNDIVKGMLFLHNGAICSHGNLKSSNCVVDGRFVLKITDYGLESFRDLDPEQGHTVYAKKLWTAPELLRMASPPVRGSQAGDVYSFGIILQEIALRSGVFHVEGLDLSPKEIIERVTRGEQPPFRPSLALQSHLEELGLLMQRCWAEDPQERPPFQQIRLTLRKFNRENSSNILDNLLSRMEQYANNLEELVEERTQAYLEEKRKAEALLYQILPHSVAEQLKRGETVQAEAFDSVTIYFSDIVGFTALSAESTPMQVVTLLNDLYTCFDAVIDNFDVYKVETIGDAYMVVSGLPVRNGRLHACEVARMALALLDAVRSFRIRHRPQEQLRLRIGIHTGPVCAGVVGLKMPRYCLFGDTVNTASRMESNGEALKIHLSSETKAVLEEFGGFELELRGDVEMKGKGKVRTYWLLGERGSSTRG
SMILES,Potency [1],Potency [2],Potency [3],Potency [4],Potency [5],"activity, negative = inhibition [1]",Potency [6]
C=CC1=C2C=C(C3CC3)N(CC3CC3)C=C2C(=O)C(C)(OC(=O)c2ccco2)C1=O (stereo not drawn),inactive,inactive,inactive,inactive,–,–,–
COC(=O)N1C(c2ccccc2)=Cc2ccccc2C1CC(C)=O (stereo not drawn),inactive,inactive,inactive,inactive,inactive,–,–
CC(CCN1CCCCc2nc(C)c(C)cc21)=NO[C@H](C)c1cn([C@@H]2COC[C@@H]2O)nn1,inactive,inactive,inactive,inactive,inactive,–,–
COc1ccc(O[C@H]2C=C[C@@H](c3ccccc3)O[C@H]2COC(=O)CCC(C)=NO[C@@H](C)c2cc(-c3c(C)cc(C)cc3C)no2)cc1,inactive,inactive,inactive,inactive,inactive,–,–
O=C1CCCC=C1C(O)CCOCc1ccccc1 (stereo not drawn),inactive,inactive,inactive,inactive,inactive,–,–
OC[C@H]1O[C@H](c2ccccc2)C=C[C@H]1OCc1cccc(Br)c1,inactive,inactive,inactive,inactive,inactive,–,–
CCN1C(=O)NC(c2cccc(C(F)(F)F)c2)C(C(=O)OC)=C1C (stereo not drawn),inactive,inactive,inactive,inactive,inactive,–,–
CC1=CC[C@@H](C)O[C@@]2(C1)C(=O)Nc1cccc(Br)c12,inactive,inactive,inactive,inactive,inactive,–,–
CC1(OC(=O)C2CCCC2)C(=O)C=C2C=C(c3ccsc3)N(CCc3ccccn3)C=C2C1=O (stereo not drawn),inactive,inactive,inactive,inactive,inactive,–,–
COC(=O)N1C(C)=Cc2ccccc2C1CC(C)=O (stereo not drawn),–,inactive,inactive,inactive,inactive,-3.47% [at 1.12 µM] and -2.49% [at 1.12 µM],–
CCN1C(=O)NC(c2ccco2)C(C(C)=O)=C1C (stereo not drawn),inactive,inactive,inactive,inactive,inactive,–,–
C[C@@H]1C=CCC(=O)OC[C@H](C)C(=O)OC[C@H]2O[C@H]1C=C[C@H]2O,inactive,inactive,inactive,inactive,inactive,–,–
COc1cccc2c1[C@H](C=Cc1ccccc1)[C@@H]([C@H](O)COC(C)=O)OC2,inactive,inactive,inactive,inactive,inactive,–,–
C=C(CCN1C=C(C(C)=O)C(c2ccccc2)NC1=O)c1ccc(OC)cc1 (stereo not drawn),inactive,inactive,inactive,inactive,inactive,–,–
COCCN1C(=O)NC(CCc2ccccc2)C(C(C)=O)=C1C (stereo not drawn),inactive,inactive,inactive,inactive,inactive,–,–
C=CCOC(=O)C(C(=O)CC)[C@@H](NC(=O)OC)c1ccc(F)cc1 (stereo partly drawn),inactive,inactive,inactive,inactive,inactive,–,–
CC(C)(C)Nc1oc(-c2ccccc2)nc1-c1ccc(C(F)(F)F)cc1,inactive,inactive,inactive,inactive,inactive,–,–
COc1cccc([C@@H]2Oc3ccc(Br)cc3C(=O)[C@@H]2OC(=O)N[C@H](C)C2CCCCC2)c1,inactive,inactive,inactive,inactive,inactive,–,–
CC(C)Nc1oc(-c2ccccc2)nc1-c1ccc(C(F)(F)F)cc1,inactive,inactive,inactive,inactive,inactive,–,–
C=C(C#Cc1ccc(OC)cc1)CCN1C=C(C(=O)OCC)C(c2ccccc2)NC1=O (stereo not drawn),inactive,inactive,inactive,inactive,inactive,–,–
C[C@@H]1CC2CCC[C@@H]2[C@]2(O1)C(=O)Nc1cccc(Br)c12 (stereo partly drawn),inactive,inactive,inactive,inactive,inactive,–,–
O=C(NN=C1C[C@@H](O)[C@H](O)[C@H]2[C@@H]3C(=O)N(c4cccc(Oc5ccccc5)c4)C(=O)[C@@H]3CC[C@H]12)OCc1ccccc1,inactive,inactive,inactive,inactive,inactive,–,–
COc1ccc(-c2nc3c(c4c2C[C@H](c2ccccc2)OC4)CN(S(=O)(=O)c2ccc(C)cc2)CC3)c(C)c1,–,1690 nM (active),1.69 µM (active) and 1.9 µM (active),inactive,2130 nM (active),-0.2% [at 1.12 µM],–
CC(=O)OC[C@H]1O[C@H](CC=NO[C@H](C)CN2CCCCc3nc(C)c(C)cc32)C=C[C@@H]1OC(C)=O,inactive,inactive,inactive,inactive,inactive,–,–
CC[C@H](C)[C@@H](NC(=O)O[C@H]1C(=O)c2cc(OC)ccc2O[C@@H]1c1ccc(OC)c(Br)c1)C(=O)OC,inactive,inactive,inactive,inactive,inactive,–,–
O=C1C2=C(C(=O)c3ccccc31)[C@H]1O[C@](CCCCN3C(=O)c4ccccc4C3=O)(Cc3c1ccc1ccccc31)O2,1500 nM (active),1690 nM (active),0.953 µM (active),inactive,757 nM (active),–,–
COc1ccc(-c2nc3c(c4c2C[C@H](c2ccccc2)OC4)CN(C(=O)N[C@@H](C)c2ccccc2)CC3)c(C)c1,–,inactive,1.69 µM (active),inactive,–,3.19% [at 1.12 µM],–

SMILES,Potency [1],Potency [2],Potency [3],Potency [4],Potency [5],"activity, negative = inhibition [1]",Potency [6]
COC(=O)C1=C(C(=O)OC)[C@@H]2N(Cc3ccccc3)c3ccccc3[C@@]23C[C@@H](C(=O)OC)N(C(=O)c2cc(C)oc2C)C3=N1,inactive,inactive,inactive,inactive,inactive,–,–
COC(=O)CC=C[C@@H](C)[C@H](NC(=O)OC)c1ccccc1Br,inactive,inactive,inactive,inactive,inactive,–,–
C[C@@H]1CC2=CCCC2[C@]2(O1)C(=O)Nc1cccc(Br)c12 (stereo partly drawn),inactive,inactive,inactive,inactive,inactive,–,–
CCO[C@@H]1C[C@@]1(C=C[C@@H](C)[C@H](OC)c1ccccc1Br)C(=O)OC,inactive,inactive,inactive,inactive,inactive,–,–
CC(=O)OC[C@H]1O[C@@H](ON=C(C)CCN2CCCCc3nc(C)c(C)cc32)[C@H](OC(C)=O)[C@@H](OC(C)=O)[C@H]1OC(C)=O,inactive,inactive,inactive,inactive,inactive,–,–
COc1ccc(O[C@@H]2[C@H](O)CO[C@@H]2C=CC#Cc2ccccc2)cc1,inactive,inactive,inactive,inactive,inactive,–,–
COc1ccc(C=CC2=C[C@]3(C)C[C@]2(C)[C@H](c2ccc(OC)cc2)CC3=O)cc1,1500 nM (active),1690 nM (active),1.51 µM (active),inactive,1510 nM (active),–,–
COC(=O)CC=C1c2ccc(F)cc2[C@@H](OC)[C@@H]1C,inactive,inactive,inactive,inactive,inactive,–,–
COc1ccc2c(c1)[C@@]1(OCCC=C[C@@H]1C)C(=O)N2CC1CC1,inactive,inactive,inactive,inactive,inactive,–,inactive
COC(=O)CC=C[C@@H](C)[C@@H](Cc1ccccc1Br)OC,inactive,inactive,inactive,inactive,inactive,–,inactive
CC12C=C(C=Cc3ccc(Br)cc3)C(C)(C1)C(c1ccc(Br)cc1)CC2=O (stereo not drawn),1500 nM (active),1690 nM (active),1.69 µM (active),inactive,1690 nM (active),–,–
CC(=O)OC[C@H]1O[C@H](CC=NOCC[C@@H]2C=C[C@@H](OC(C)=O)[C@@H](COC(C)=O)O2)C=C[C@@H]1OC(C)=O,inactive,inactive,inactive,inactive,inactive,–,inactive
C=CCOC(=O)C(C(C)=O)[C@@H](NC(=O)OC)c1cccc(C)c1 (stereo partly drawn),inactive,inactive,inactive,inactive,inactive,–,inactive
COC(=O)CCCC1=CC2=C(c3ccccc3)C(=O)C(C)(OC(=O)C3CCCC3)C(=O)C2=CN1Cc1ccco1 (stereo not drawn),inactive,inactive,inactive,inactive,inactive,–,inactive
COCC1=C(C(=O)OC)C(c2ccccc2)N(C(C)=O)C(=O)N1 (stereo not drawn),inactive,inactive,inactive,inactive,inactive,–,inactive
C=CCCN1C(=O)NC(c2ccccc2)C(C(C)=O)=C1C (stereo not drawn),inactive,inactive,inactive,inactive,inactive,–,–
N#CCCn1cnc2c1NC=NC2Cl (stereo not drawn),inactive,inactive,inactive,inactive,inactive,–,inactive
C=CCOC(=O)N[C@H](c1cccc(OC)c1)[C@H](C)C=CCC(=O)OC,inactive,inactive,inactive,inactive,inactive,–,inactive
CCCCc1nc2c(c3c1C[C@H](C)OC3)CN(C(=O)c1cccnc1)CC2,inactive,inactive,inactive,inactive,inactive,–,–
C=CCOC(=O)N[C@@H](Cc1ccccc1)C(C(=O)OC)=C(C)NCc1ccccc1,inactive,inactive,inactive,inactive,inactive,–,inactive
C=C1C2c3ccccc3C(CC2(C)O[Si](C)(C)C)N1C(=O)OC (stereo not drawn),inactive,inactive,inactive,inactive,inactive,–,inactive
CCOC(=O)N1C2=NC(C(=O)OC)=C(C(=O)OC)[C@@H]3N(C)c4ccccc4[C@]23C[C@H]1C(=O)OC,inactive,inactive,inactive,inactive,inactive,–,inactive
CCN1C(=NCc2ccc(OC)cc2)NC(c2cccc(C(F)(F)F)c2)C(C(=O)OC)=C1C (stereo not drawn),inactive,inactive,inactive,inactive,inactive,–,inactive
C=C(C)CCN1C(=O)NC(c2cccc(C(F)(F)F)c2)C(C(=O)OC)=C1C (stereo not drawn),inactive,inactive,inactive,inactive,inactive,–,inactive
CC(C)(C)c1nc(-c2ccccc2)oc1Nc1ccc2ccccc2c1,1690 nM (active),1900 nM (active),1.51 µM (active),inactive,2940 nM (active),–,–
CCN(CCNC(=O)[C@H]1C=C(OC)C(=O)C[C@@H]2c3ccccc3C[C@]12C)C(C)=O,inactive,inactive,inactive,inactive,inactive,–,inactive
C[C@@H]1C=CCCO[C@]12C(=O)Nc1ccc(O)cc12,inactive,inactive,inactive,inactive,inactive,–,inactive
